Assay outcomes: PubChem BioAssay, National Center for Advancing Translational Sciences (NCATS)
The list is not random: actives were taken first. Their share in the collection is about 7.3%.
KinaseGlo FLuc: counter-screen: inhibitors of Kinase-Glo firefly luciferase; Potency, µM (doses to about 38.3 µM), usual class: inhibitors; Q27757; Kinase-Glo luciferase, ATP luminescence, 8 min; hit rate 0.28% among 200,000; note: nearly all actives have a fitted effect of over 60% in size
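Recombinant Kinase-Glo luciferase, 10 uM ATP (linear range), luciferin; imidazole pH 7.2 / KCl / MgCl2 / Tween / BSA buffer; 8 min RT; luminescence.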
ELG1 genotox: induces genotoxicity in HEK293T cells with luciferase-tagged ELG1; AID 504466; HEK293T ELG1-luciferase reporter, luminescence, 16 h; Potency, µM (titrated, usually from 46 µM), usual class: activators; hit rate 1.3% among 330,000; note: nearly all actives have a fitted effect of over 60% in size
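16 hr compound incubation (37 °C, 5% CO2) of HEK293T cells carrying luciferase-tagged ELG1; luciferase then measured by ONE-Glo luminescence after 30 min at RT.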
FLuc counter: firefly luciferase modulation, counter-screen for miR-21 project. Potency, µM (series often up to 57.5 µM), usual class: inhibitors. hit rate 6.9% among 360,000. purified FLuc, Km substrates, luminescence inhibition. P08659; note: nearly all actives have a fitted effect of over 55% in size
Target sequence (P08659 whole entry, looked up): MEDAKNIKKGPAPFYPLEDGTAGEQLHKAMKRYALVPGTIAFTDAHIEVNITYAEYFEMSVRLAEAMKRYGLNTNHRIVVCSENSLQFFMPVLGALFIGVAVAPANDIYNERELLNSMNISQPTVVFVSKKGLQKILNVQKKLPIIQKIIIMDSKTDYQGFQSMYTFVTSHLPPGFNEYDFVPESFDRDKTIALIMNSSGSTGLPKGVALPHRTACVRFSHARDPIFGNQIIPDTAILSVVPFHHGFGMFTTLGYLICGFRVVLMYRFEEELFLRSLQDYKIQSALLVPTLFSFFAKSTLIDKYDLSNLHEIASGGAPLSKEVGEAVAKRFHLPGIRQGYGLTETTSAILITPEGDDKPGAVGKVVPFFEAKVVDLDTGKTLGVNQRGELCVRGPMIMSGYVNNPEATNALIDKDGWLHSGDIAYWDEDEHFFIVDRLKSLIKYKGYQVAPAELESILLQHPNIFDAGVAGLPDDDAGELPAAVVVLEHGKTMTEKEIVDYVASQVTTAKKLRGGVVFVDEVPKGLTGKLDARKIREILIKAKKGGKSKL
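Biochemical qHTS of compounds, final roughly 60 µM downward over six points, against 10 nM purified firefly luciferase using Km concentrations of substrates (10 uM D-luciferin, 10 uM ATP) in Tris acetate pH 7.5 buffer; luminescence output.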
SMN2 splice enh: enhancers of SMN2 splice variant expression | HEK293 SMN2-luciferase splicing reporter, luminescence, 30-36 h | Potency, µM (highest dose often 46.1 µM), most hits filed as activators | hit rate 2.8% among 210,000 | AID 1458; note: nearly all actives have a fitted effect of over 55% in size
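qHTS luciferase splicing reporter: luminescence rises when SMN2 exon 7 is included in transfected HEK293 cells. Compound exposure lasted 30-36 h at 37C, with 4.5 mM final sodium butyrate as control, followed by a ONE-Glo read.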
Rab9 prom act: activates the Rab9 promoter. Huh7 Rab9 promoter-luciferase reporter, luminescence, 24 h. Potency, µM (titrated, usually from 9.22 µM), most hits filed as activators. hit rate 2.8% among 320,000; note: nearly all actives have a fitted effect of over 60% in size
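Promoter activation is measured as luciferase luminescence in Huh7 cells stably transfected with a Rab9 promoter–luciferase construct, following 24 h compound exposure at 37 °C and 10 min reagent incubation at ambient temperature.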
NPC1 prom act: NPC1 promoter activation. Huh7 NPC1 promoter luciferase reporter, 24 h. Potency, µM (top dose mostly 9.22 µM), most hits filed as activators. hit rate 2.4% among 320,000; note: nearly all actives have a fitted effect of over 60% in size
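Compounds in DMSO were transferred onto Huh7 NPC1-luciferase reporter cells pre-incubated 2 h; after 24 h at 37 °C, Amplite reagent was dispensed and luminescence recorded 10 min later.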
Numbers stand for hits; i = inactive; ? = inconclusive; nt = not tested or not shown. Calls come from the whole dose curve; as a rule, active = well fitted curve in the direction sought with a large enough effect; inconclusive = small, poorly fitted or top-dose-only effect, or another doubt; inactive = no such curve, though single readings can be large; an effect the other way counts as inactive or inconclusive.

SMILES	KinaseGlo FLuc	ELG1 genotox	FLuc counter	SMN2 splice enh	Rab9 prom act	NPC1 prom act
NS(=O)(=O)c1cccc(NC(=O)COC(=O)CCc2ccccc2)c1	nt	i	i	nt	i	i
COc1cccc(/C(C)=N/NS(=O)(=O)c2ccc(Cl)cc2)c1	i	i	?	i	i	i
COc1ccc(-c2noc(-c3ccccc3C(=O)NCC3CCCO3)n2)cc1 (centres undefined)	nt	i	9.5µM	nt	i	i
COc1ccc(NC(=O)C2CCN(S(=O)(=O)c3c(C)nn(C)c3C)CC2)cc1	nt	i	i	nt	i	i
Cc1ccc2c(CN3CCC(C)CC3)cc(=O)oc2c1C	nt	?	17µM	nt	?	?
COc1cccc(NC(=O)C(=O)N2CCOCC2)c1	?	?	19µM	13µM	?	i
CCOC(=O)c1cnn2c(C(F)(F)F)cc(-c3ccco3)nc12	i	i	i	i	i	i
CSCc1ccc(C(=O)Nc2cccc(C)c2C)cc1	i	?	12µM	20µM	?	?
COc1ccc(CCNC(=O)c2ccc3[nH]c(C)c(C)c3c2)cc1OC	nt	nt	i	nt	nt	nt
COc1cccc(-c2nn(-c3ccc(F)cc3)cc2C(=O)NCC2CCCO2)c1 (centres undefined)	nt	i	17µM	nt	i	i
COc1ccc(-c2csc(N3C(=O)C4C5c6ccccc6C(c6ccccc65)[C@@H]4C3=O)n2)cc1 (some centres undefined)	i	i	i	i	i	i
CCCn1c(-c2ccc[nH]c2=O)nc2ccccc21	i	i	i	nt	i	i
Brc1ccc2oc(-c3ccn[nH]3)cc2c1	nt	?	3µM	nt	2.5µM	2.2µM
c1ccc(CCNc2cnccn2)cc1	nt	i	i	nt	i	i
Cc1ccc2nc(NC(=O)CN3C(=O)NC4(CCCC4)C3=O)sc2c1	nt	i	9.5µM	nt	i	i
COc1cc(C2Nc3ccc4ncccc4c3C3=C2C(=O)CC(C)(C)C3)cc(OC)c1O (centres undefined)	i	?	i	28µM	i	i
Cn1c(=O)n(C)c2cc(/C=N/NC(=O)c3ccc(Cl)cc3)ccc21	nt	i	i	nt	i	i
C/C(=N\NC=O)c1ccncc1	i	i	i	i	i	i
c1ccc(-c2ccc(CN3CCSCC3)cc2)cc1	nt	i	27µM	nt	i	i
O=C(Nc1ccc2c(c1)OCO2)c1cccs1	8.91µM	nt	13.5µM	?	nt	nt
Cn1c(N)c(C(=O)CSc2ccc3c(c2)OCCO3)c(=O)n(C)c1=O	i	i	?	i	i	i
COc1ccc(C(=O)Nc2cccc(/C(C)=N/NC(=O)c3ccc([N+](=O)[O-])c(C)c3)c2)cc1OC	i	i	?	i	i	i
CCCCCCCn1c(=N)n(CC(O)c2ccco2)c2ccccc21 (centres undefined)	i	i	i	nt	i	i
CCn1ncc(/C=N\NC(=O)COc2ccccc2)c1C	i	i	i	i	i	i
O=c1c2sccc2nc(SCc2cc(=O)n3cc(Br)ccc3n2)n1Cc1ccccn1	i	?	i	?	4.5µM	?
SMILES	KinaseGlo FLuc	ELG1 genotox	FLuc counter	SMN2 splice enh	Rab9 prom act	NPC1 prom act
Oc1ccc(N=Nc2ccc3c(c2)OCCO3)c2cccnc12	i	i	6µM	i	i	i
Cc1ccc(-c2nc3sc(CCNC(=O)c4ccco4)c(C)n3n2)cc1	nt	nt	13µM	nt	nt	nt
O=S(=O)(Nc1cccc(-c2ccc(N3CCCCCC3)nn2)c1)c1ccc(F)cc1	nt	?	5.36µM	nt	?	?
O=S(=O)(c1cc(F)ccc1F)N1CCC2(CC1)OCCO2	nt	9.2µM	12µM	nt	3.98µM	3.55µM
Cc1cccc(-c2cnn(-c3cccc([N+](=O)[O-])c3)c2N)c1	i	i	?	?	i	i
CCOc1ccc(NC(=O)Nc2cccc(C(=O)O)c2)cc1	?	i	0.027µM	2µM	0.089µM	?
CC(C)Cc1ccc(/C=C/C(=O)NC2CC2)cc1	i	16µM	4.8µM	?	3.5µM	?
Cc1c(NC(=O)c2cccs2)cccc1C(=O)O	i	i	15µM	i	?	?
O=C(NC(=S)Nc1cccc(O)c1)c1ccco1	nt	?	10.7µM	nt	?	?
Cc1ccc(C(=O)CC2(O)C(=O)N(Cc3ccccc3)c3ccccc32)c(C)c1 (centres undefined)	nt	nt	19µM	i	nt	nt
C/C(=C\C(=S)Nc1ccccc1)Nc1ccc2ccccc2c1	i	i	17µM	i	i	i
Cc1cnc(NC(=O)c2ccc(OCC3CCCO3)cc2)s1 (centres undefined)	i	?	0.76µM	2.2µM	0.13µM	0.5µM
CCCSc1ncc(Cl)c(C(=O)NCc2ccc(C)cc2)n1	nt	nt	i	i	nt	nt
CCOc1ccc(-c2nc(CCl)cs2)cc1	i	?	3µM	?	2.2µM	?
CC1CCCCC1NC(=O)CO/N=C/c1ccccc1OC(F)F (centres undefined)	i	i	i	i	i	i
CN(C(=O)C1CCOC1)c1nnc(-c2ccncc2)s1 (centres undefined)	i	i	i	?	i	i
Cc1ccccc1NC(=O)c1c(NC(=O)C(F)(F)F)sc2c1CCCCC2	nt	nt	10.7µM	i	nt	nt
CN(C)c1ccc(NC(=O)N2CCOCC2)cc1	i	i	24µM	?	i	i
CCC1(c2ccc(F)cc2)NC(=O)N(CC(=O)Nc2ccc(-c3nc4ccc(C)cc4s3)cc2)C1=O (centres undefined)	i	?	3.38µM	3.98µM	1.41µM	2.82µM
COc1cccc(CN2CCN(Cc3[nH]c4ccccc4c3C)CC2CCO)c1 (centres undefined)	i	i	i	i	i	i
CSc1ccc(/C=C/c2nc3ccccc3n2S(=O)(=O)c2ccc(F)c(C)c2)cc1	nt	nt	0.27µM	nt	nt	nt
Nc1ccccc1C(=O)N=Nc1[nH]c(N)c2ccccc12	i	?	3.79µM	17.8µM	2.82µM	3.55µM
N#C/C(=C\c1c[nH]c2ccccc12)c1nnc2n1CCCCC2	i	i	?	i	i	i
O=C(NCc1cccc(Cl)c1)c1ccc2c(c1)nc1n2CCOC1	nt	nt	i	nt	nt	nt
COc1ccc2c(Sc3ccccc3)c(C(=O)NCCN(C)C)[nH]c2c1	nt	nt	4.8µM	nt	nt	nt
SMILES	KinaseGlo FLuc	ELG1 genotox	FLuc counter	SMN2 splice enh	Rab9 prom act	NPC1 prom act
O=C(Nc1ccc(SC(F)F)cc1)c1ccc2nccnc2c1	i	i	10.7µM	i	i	?
Cc1cccc(NC(=O)c2ccccc2NC(=O)C2CCCCC2)c1C	i	?	17µM	i	i	i
Oc1c(Br)cc(Br)cc1/C=N/NC(=S)N[C@H]1CC2C=CC1C2 (some centres undefined)	nt	i	i	nt	i	i
Cc1ccc(OCC(=O)Nc2ccc(S(=O)(=O)Nc3cc(C)nc(C)n3)cc2)cc1	nt	i	i	nt	i	i
O=c1c2c(nc3cc(-c4ccccc4)[nH]n13)CCS2	i	?	9.53µM	?	2.82µM	3.98µM
Cc1ccccc1/C(N)=N/OC(=O)c1ccc(F)cc1	?	?	1.3µM	i	?	?
Cc1ccsc1/C=N/NC(=O)c1ccc2nc[nH]c2c1	i	i	?	i	?	i
CC(C)(C)C(=O)N1CCN(c2ccc([N+](=O)[O-])cc2-n2cccc2)CC1	nt	i	i	nt	i	i
CCN(CC)S(=O)(=O)c1cc(NC(=O)NCCCl)ccc1C	nt	i	i	nt	i	i
